# Screening results: PubChem BioAssay, National Center for Advancing Translational Sciences (NCATS)
# A selection: hits, their analogues and other compounds. The true share with any hit is near 17%.
# HT1080NT lethal = qHTS for induction of synthetic lethality in tumor cells producing 2HG: qHTS for the HT-1080-NT fibrosarcoma cell line; HT-1080-NT fibrosarcoma viability, CellTiter-Glo ATP luminescence, 48 h; 360,000 compounds, 1.6% hits; Potency, µM (titrated, usually from 46.1 µM), for inactives: at the top dose activity, negative = less viability, actives largely listed as cytotoxic;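 further: NT is the 2HG producing partner of a matched IDH1 knockdown line; 0% = DMSO-treated cells and -100% = media-only wells without cells; nearly all actives have a fitted effect of over 55% in size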
#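 Toxicity toward the 2HG-producing NT line was scored as %Activity, normalised to DMSO and no-cell wells, from CellTiter-Glo luminescence after 48 hours' treatment.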
# HT1080 IDH1KD tx = qHTS for induction of synthetic lethality in tumor cells producing 2HG: qHTS for the HT-1080-IDH1KD cell line | HT-1080 IDH1 knockdown viability, ATP luminescence, 48 h | Potency, µM (highest dose often 46.1 µM), for the others: at the top dose activity, negative = toxicity, most hits filed as cytotoxic | 360,000 compounds, 2% hits;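 further: 0% = DMSO wells and -100% = cell-free medium wells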
#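 In this qHTS, HT-1080 cells depleted of IDH1 are exposed for 48 h at 37 °C to compound titrations. Toxicity is scored from CellTiter-Glo luminescence, with DMSO as full viability and medium alone as none.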
# HepG2 viability = qHTS for Inhibitors of TGF-b: Cytotox Counterscreen; HepG2 CAGA-GFP viability, ATP luminescence, 18 h; Potency, µM (highest dose often 46.1 µM), without a hit: top-dose activity change, negative = cytotoxicity, most hits filed as cytotoxic; 410,000 compounds, 0.76% hits; AID 588856, 2011
#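 HepG2 CAGA-GFP cells (1000/well, DMEM with 1% FBS) received compound, then TGF-beta at 500 pg/mL final, and were incubated 18 hours at 37 degrees C. Viability was read by CellTiter-Glo luminescence. Media-only wells were set as complete cell-killing and DMSO as no toxicity.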
# TGFb inhibitor = qHTS for Inhibitors of TGF-b; AID 588855, 2011; HepG2 CAGA-GFP TGF-b/SMAD3 reporter, GFP fluorescence, 18 h; TGF-beta stimulated, 500 pg/mL final; 410,000 compounds, 1.2% hits; Potency, µM (doses to about 46.1 µM), inactives show at the top dose activity, negative = inhibition, usual class: inhibitors; further: on the % scale 0 is the no-effect control and ±100 the full control effect; nearly all actives have a fitted effect of over 65% in size
#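 Cell-based qHTS in HEPG2 carrying a CAGA-GFP Smad reporter; compounds added before 500 pg/mL final TGF-beta, 18 h incubation at 37 degrees C, GFP fluorescence quantified per cell by imaging cytometry.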
# TDP1 cell CPT = qHTS for Inhibitors of human tyrosyl-DNA phosphodiesterase 1 (TDP1): qHTS in cells in presence of CPT | Potency, µM (titrated, usually from 46.2 µM), for the others: top-dose activity change, negative = growth inhibition, most hits filed as inhibitors | AID 686979, 2013 | chicken DT40 Tdp1-/-;hTDP1 cells + 20 nM CPT, ATP luminescence, 48 h | 420,000 compounds, 12% hits; further: on the % scale 0 is the no-effect control and ±100 the full control effect; nearly all actives have a fitted effect of over 55% in size
#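 Chicken DT40 Tdp1-/- cells stably complemented with human TDP1 were seeded at 400 cells/well in medium containing 20 nM camptothecin, exposed to pin-transferred compounds, and grown at 37 °C for at least 48 hr. Viability was read as ATP luminescence.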
# DT40 TDP1 no CPT = qHTS for Inhibitors of human tyrosyl-DNA phosphodiesterase 1 (TDP1): qHTS in cells in absence of CPT; DT40 Tdp1-/- hTDP1 cells, no CPT, ATP luminescence, 48 h; 420,000 compounds, 15% hits; AID 686978, 2013; Potency, µM (doses to about 46.2 µM), for the others: at the highest dose activity change, negative = growth inhibition, hits mostly inhibitors; further: on the % scale 0 is the no-effect control and ±100 the full control effect; nearly all actives have a fitted effect of over 55% in size
#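 A cellular qHTS used chicken DT40 cells lacking endogenous Tdp1 but carrying stably transfected human TDP1. Compounds were applied without camptothecin, and cell growth kinetics were judged by ATP-dependent luminescence after ≥48 hr.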
# Active calls of the source: *; ? = inconclusive; . = no result shown; ! = not active in a repeat; [ ] = remark or other dose. The call rests on the fitted dose curve; in most records, active means well fitted curve in the direction sought with a large enough effect; inconclusive means small, poorly fitted or top-dose-only effect, or another doubt; inactive means no such curve, though single readings can be large; an effect the other way counts as inactive or inconclusive. Potency means the concentration at half of the fitted maximal effect.
SMILES,HT1080NT lethal,HT1080 IDH1KD tx,HepG2 viability,TGFb inhibitor,TDP1 cell CPT,DT40 TDP1 no CPT
CCN(CC)CCn1c(=N)n(CCOc2ccccc2Cl)c2ccccc21,.,.,-98.3%,?,3.66µM*,4.11µM*
COc1ccc(-c2cc(-c3n[nH]c(=S)n3-c3ccccc3Cl)[nH]n2)cc1,7.4%,0.0%,10.9%,6.4%,2.6%,-16.7%
CCC1CN(CCC(=O)N2CCCN(C(=O)c3ccco3)CC2)Cc2cc(OC)ccc2O1 (stereo unspecified),.,.,.,.,-8.6%[9.04 µM],-5.0%
COC(=O)c1[nH]c2c(c1C)C(=O)CC(c1ccc(OC)cc1)C2 (stereo unspecified),-0.6%,-8.5%,-16.6%,0.0%,-10.5%,?
Cc1ccc2c(=O)cc(CSc3nnc(-c4ccccc4)n3C)[nH]c2c1C,.,.,-29.6%,1.8%,-16.8%,-22.3%
COc1ccc(C(=O)N/C(=C/c2cccnc2)C(=O)N2CCN(C)CC2)cc1OC,1.0%,7.5%,-1.7%,1.7%,1.1%,15.8%
Cc1cc(C(C)(C)C)oc1C(=O)N(CC(=O)NC1CCCC1)Cc1ccccc1,7.8%,-1.7%,3.0%,-0.1%,14.6µM*,13µM*
CC[C@H]1NC(=O)[C@@H](NC(=O)c2ncccc2O)[C@@H](C)OC(=O)[C@H](c2ccccc2)NC(=O)[C@@H]2CC(=O)CCN2C(=O)[C@H](Cc2ccccc2)N(C)C(=O)[C@@H]2CCCN2C1=O,.,.,.,.,11.3%,-8.4%
CN(C)c1ccc(-c2cncnc2NCCN2CCOCC2)cc1,.,.,.,.,0.92µM*,1.16µM*
O=C(O)c1ccccc1-c1nc2ccccc2[nH]1,-20.1%,-3.1%,-18.9%,-10.9%,-1.1%,-23.7%
COc1ccc([C@H]2CC(=O)C=C(c3ccc4c(c3)OCO4)C2)cc1OC,-6.1%,0.9%,-14.8%,-3.0%,?,?
O=[N+]([O-])c1ccc(NCCCNS(=O)(=O)c2ccccc2)c(Cl)c1,-20.5%,-18.1%,-6.4%,0.0%,?,16.4µM*
CCOc1ccc(S(=O)(=O)Nc2cccc(C(=O)N3CCN(c4ccccc4O)CC3)c2)cc1,1.3%,-13.0%,-50.8%,?,?,?
COc1ccc(N2CCN(C(=O)c3ccc(CNS(=O)(=O)c4cc(C)ccc4C)cc3)CC2)cc1,-15.4%,?,-27.6%,?,20.6µM*,14.6µM*
Clc1ccccc1-c1nc(-c2ccccc2)n[nH]1,-10.1%,-18.9%,-55.8%,0.0%,?,?
CCN(CC)S(=O)(=O)c1cc(C(=O)OCC(=O)Nc2ccc(-c3nc4ccc(C)cc4s3)cc2)ccc1F,-21.7%,?,7.9%,-10.9%,?,?
O=C(NNc1cc(N2CCOCC2)nc(N2CCOCC2)n1)c1ccc(Cl)cc1Cl,0.5%,3.6%,18.3%,-16.6%,-6.1%,-0.3%
CN(C)c1ccc(CN(Cc2ccco2)C(=O)COc2ccc(F)cc2)cc1,.,.,-13.1%,.,?,10.3µM*
Cc1ccc(-c2nc(CCN3C(=O)c4ccccc4C3=O)cs2)cc1,?,10µM*,-15.5%,41.4%,?,-14.5%
O=C(c1ccc(CNS(=O)(=O)c2cccc(Cl)c2)cc1)N1CCCC1,1.4%,4.0%,-2.6%,3.1%,1.7%,-27.0%
Cc1nn(-c2ccccc2)c(C)c1C(=O)OC(C)C(=O)NC1CCCCC1 (stereo unspecified),20.6µM*,-13.6%,-0.4%,7.4%,16.4µM*,10.3µM*
COc1ccc(-c2nc(SCCOc3ccccc3Cl)n3[nH]c(=O)cc3n2)cc1,.,.,-21.3%,?,20.6µM*,?
O=C(c1ccncc1)N1CCC[C@@]2(CCN(Cc3cc(C(F)(F)F)cc(C(F)(F)F)c3)C2)C1,.,.,.,.,-23.9%,?
O=c1cc(NC2CCCCC2)c2ccccc2o1,?,?,-19.1%,-17.6%,?,?
CC(C)(C)c1ccc(S(=O)(=O)NC(=O)C2(C)CCN2C(=O)C2(c3ccccc3)CC2)cc1 (stereo unspecified),8.7%,5.8%,-1.6%,-7.9%,-8.9%,-7.2%
SMILES,HT1080NT lethal,HT1080 IDH1KD tx,HepG2 viability,TGFb inhibitor,TDP1 cell CPT,DT40 TDP1 no CPT
OCCn1c(C(F)(F)F)nc2ccccc21,-0.1%,2.4%,-2.2%,-10.7%,-2.6%,-15.5%
Nc1ccc2oc(C3CCCCC3)nc2c1,2.4%,0.2%,-54.6%,12.6%,-11.9%,3.1%
CSc1nc(=NC(C)=O)ss1,2.0%,0.7%,-10.8%,-2.9%,?,35.5µM*
COC(=O)c1sc(NC(=O)C2CCCCC2C(=O)O)c(C(=O)OC)c1C (stereo unspecified),13.9%,18.1%,-2.2%,-9.1%,4.1%,4.3%
CN(CC(=O)Nc1ccc(N2CCOCC2)cc1)CC(=O)Nc1ccc(Cl)cc1[N+](=O)[O-],-7.3%,-8.2%,-17.1%,-1.0%,?,25.9µM*
CCCCN1CCC(CCC(=O)c2cc(Cl)c(N)cc2OC)CC1,.,.,.,.,?,26.6µM*!
CCC(=O)N(C1=C(NC)C(=O)c2ccccc2C1=O)C(C)C,4.61µM*,9.2µM*,-71.3%,?,2.06µM*,1.64µM*
COc1cc(/C=C2/C(=O)ON=C2c2ccccc2)ccc1O,-12.6%,-7.4%,-68.7%,?,23.1µM*,18.4µM*
CCN(c1ccc(C)cc1)S(=O)(=O)c1nnc(NC(=O)c2cccs2)s1,.,.,-28.5%,?,?,?
C=CC[C@H]1CC(C)=C[C@H](CC=C)N1C(=O)c1cc(COc2ccccc2SC)on1,3.1%,-10.4%,-12.0%,-11.7%,?,14.6µM*
Cc1cc(C)c(Cn2c3ccccc3c3cnn(CC(=O)NC4CCC(C)CC4)c(=O)c32)c(C)c1 (stereo unspecified),.,.,1.5%,0.6%,13µM*,?
CN(Cc1ccc(Cl)cc1Cl)C(=O)c1cccc(S(=O)(=O)N2CCN(c3ccccc3)CC2)c1,-2.0%,-14.5%,0.0%,?,25.9µM*,16.4µM*
COc1ccc(OCCCC(=O)Nc2nc(C)c(C(C)=O)s2)cc1,-16.3%,2.7%,-0.9%,5.9%,-3.0%,-5.9%
CC(=O)c1cccc(NC(=O)/C=C/c2ccc(S(=O)(=O)N3CCOCC3)cc2)c1,19.2%,14.2%,-10.4%,-13.4%,?,18.4µM*
